# This is a sample that favours compounds with a hit; in the whole collection about 9% have one here.
# PLK1 PBD block = qHTS for Inhibitors of PLK1-PDB (polo-like kinase 1 - polo-box domain): Primary Screen | Serine/threonine-protein kinase PLK1 (Homo sapiens), P53350 | Plk1 PBD binding of FITC phosphopeptide, fluorescence polarization | Potency, µM, for the others: max response, negative = inhibition, hits mostly inhibitors | 2.8% of 360,000 active | AID 720504, 2013; further: series mostly up to about 57 µM; on the % scale 0 is the no-effect control and ±100 the full control effect; nearly all actives have a fitted effect of over 65% in size
# G9a inh = qHTS Assay for Inhibitors of Histone Lysine Methyltransferase G9a. Histone-lysine N-methyltransferase EHMT2 (Homo sapiens), Q96KQ7. Potency, µM (series often up to 102 µM), without a hit: at the highest dose activity, negative = inhibition, hits mostly inhibitors. G9a H3K9 monomethylation, AlphaScreen, 2 h. 8.8% of 350,000 active; further: on the % scale 0 is the no-effect control and ±100 the full control effect; nearly all actives have a fitted effect of over 75% in size
#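 Signal arises when biotinylated H3K9 peptide, once monomethylated, bridges streptavidin donor and antibody-captured acceptor beads. Enzyme at 20 nM was preincubated 15 min with test compounds; peptide 500 nM and SAM 20 uM then reacted for 2 h.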
# JMJD2A Tudor = qHTS Assay for Inhibitors of JMJD2A-Tudor Domain. Lysine-specific demethylase 4A (Homo sapiens), O75164. Potency, µM (titrated, usually from 114 µM), for inactives: top-dose activity change, negative = inhibition, most hits filed as inhibitors. AlphaScreen JMJD2A-Tudor / H3K4me3 peptide binding. 4.4% of 390,000 active; further: on the % scale 0 is the no-effect control and ±100 the full control effect; nearly all actives have a fitted effect of over 50% in size
# HP1b binding inh = HTS for Inhibitors of HP1-beta Chromodomain Interactions with Methylated Histone Tails; AlphaScreen HP1-beta / biotin-H3K9me3 peptide binding; 0.56% of 390,000 active; Chromobox protein homolog 1 (Homo sapiens), P83916; Potency, µM (doses to about 114 µM), inactives show top-dose activity change, negative = inhibition, most hits filed as inhibitors; further: nearly all actives have a fitted effect of over 70% in size
#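 Compound inhibition of the preformed complex between 50 nM HP1-beta and 50 nM biotinylated H3K9me3 peptide was read by AlphaScreen. Buffer was PBS pH 7.4 with 0.01% Tween-20. Incubations ran 30 min at room temperature, with 10 ug/mL donor/acceptor beads.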
# ALOX12 inh = Primary qHTS assay for inhibitors of human arachidonate 12S-lipoxygenase (ALOX12): Round 2; Polyunsaturated fatty acid lipoxygenase ALOX12 (Homo sapiens), P18054; purified 12hLO, xylenol orange hydroperoxide absorbance; Potency, µM (titrated, usually from 108 µM), for inactives: top-dose activity change, negative = inhibition, most hits filed as inhibitors; 1.1% of 580,000 active; AID 1671190, 2021; further: on the % scale 0 is the no-effect control and ±100 the full control effect
# Target sequence (P18054 whole entry, looked up): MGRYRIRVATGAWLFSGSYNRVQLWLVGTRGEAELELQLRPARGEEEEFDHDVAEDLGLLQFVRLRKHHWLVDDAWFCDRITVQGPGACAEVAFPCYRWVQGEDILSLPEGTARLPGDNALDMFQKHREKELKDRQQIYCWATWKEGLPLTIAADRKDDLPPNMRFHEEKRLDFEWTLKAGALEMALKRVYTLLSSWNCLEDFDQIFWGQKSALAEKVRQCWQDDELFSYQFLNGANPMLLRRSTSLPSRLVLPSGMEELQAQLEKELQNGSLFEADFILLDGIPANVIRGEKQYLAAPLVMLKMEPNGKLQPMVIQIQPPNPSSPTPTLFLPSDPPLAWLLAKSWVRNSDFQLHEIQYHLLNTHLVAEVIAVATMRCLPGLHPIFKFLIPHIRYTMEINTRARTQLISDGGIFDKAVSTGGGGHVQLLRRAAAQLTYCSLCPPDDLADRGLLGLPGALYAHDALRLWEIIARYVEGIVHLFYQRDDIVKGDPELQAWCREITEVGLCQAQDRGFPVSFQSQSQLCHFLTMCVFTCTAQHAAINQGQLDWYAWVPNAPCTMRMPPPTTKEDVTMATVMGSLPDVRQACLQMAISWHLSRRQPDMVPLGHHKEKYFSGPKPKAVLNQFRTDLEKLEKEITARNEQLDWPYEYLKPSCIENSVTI
#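 Hydroperoxide product was detected by ferrous iron/xylenol orange as the 573 to 405 nm absorbance ratio. Arachidonic acid at 40 uM (final) was turned over for 30 min at room temperature by 150 nM human 12hLO, pH 7.0 Hepes buffer, after 15 min compound preincubation.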
# BAZ2B block = qHTS Assay for Inhibitors of BAZ2B | AlphaScreen BAZ2B-H3K14Ac peptide displacement | Potency, µM (series often up to 114 µM), for inactives: at the top dose activity change, negative = inhibition, actives largely listed as inhibitors | Bromodomain adjacent to zinc finger domain protein 2B (Homo sapiens), Q9UIF8 | AID 504333, 2011 | 4.4% of 360,000 active; further: on the % scale 0 is the no-effect control and ±100 the full control effect; nearly all actives have a fitted effect of over 60% in size
#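 Compounds, titrated to a top concentration of 110 uM, were incubated 30 min at room temperature with preformed BAZ2B/acetyl-K14 H3 peptide complex (50 nM each). Proximity signal was measured by AlphaScreen after 20 min with beads.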
# * = called active by the depositor; i = inactive; ? = inconclusive; nt = no result shown; [ ] = dose if it differs, or a comment. The call rests on the fitted dose curve; in most records, active means well fitted curve in the direction sought with a large enough effect; inconclusive means small, poorly fitted or top-dose-only effect, or another doubt; inactive means no such curve, though single readings can be large; an effect the other way counts as inactive or inconclusive. Potency means the concentration at half of the fitted maximal effect.
SMILES,PLK1 PBD block,G9a inh,JMJD2A Tudor,HP1b binding inh,ALOX12 inh,BAZ2B block
CCc1ccc(-c2nc(SCC(=O)NC3CC3)n[nH]2)cc1,-0.8%,44.7µM*,-6.2%,2.4%,-10.6%,10.5%
N#Cc1ccsc1NC(=O)CCc1ccccc1,-9.9%,25.1µM*,-13.6%,14.0%,16.7%,?
COc1ccc(/C(C)=N/N=C(N)N)c(O)c1,-7.2%,45.0%[59 µM],-3.5%,50.3%,4.1%,-5.6%
CCC1CC(/C(C)=N/NC(N)=O)OC1=O (stereo not drawn),1.5%,-10.0%[59 µM],-6.3%,15.8%,-11.2%,-13.2%
O=C(Cc1cn2ccsc2n1)NCc1ccccc1,-0.3%,-34.8%[59 µM],-33.5%,31.9%,-6.2%,79.4µM*
CC(Sc1ccc(Cl)cc1)C(=O)NNC(=O)c1ccncc1 (stereo not drawn),1.7%,7.0%[12.7 µM],17.5%,49.2%,-1.4%,-1.7%
CSCCC(NS(=O)(=O)c1ccccc1)C(=O)OC(C)C(=O)Nc1ccc(Cl)cn1 (stereo not drawn),-2.1%,-1.4%[12.7 µM],-16.9%,31.2%,-9.8%,-19.7%
CC1C/C(=N/NC(=O)c2ccccc2)CC(C)(C)C1 (stereo not drawn),nt,nt,nt,nt,8.6%,nt
Cc1cccc(N2CCN(C(=O)CS(=O)(=O)Cc3nc(-c4ccccc4F)oc3C)CC2C)c1 (stereo not drawn),-4.2%,?,-34.5%,9.9%,24.8%,?
CCC(C)c1ccc(O)c(NC(=S)NC(=O)c2cccs2)c1 (stereo not drawn),-2.3%,nt,nt,nt,22.4µM*,nt
CC1(CCOCc2ccccc2)NC(=O)NC1=O (stereo not drawn),1.0%,nt,-2.1%,18.7%,4.5%,nt
CC(C)c1nnc(N2C(=O)C(O)=C(C(=O)c3cccs3)C2c2ccccc2)s1 (stereo not drawn),?,25.1µM*,-28.4%,8.3%,?,79.4µM*
Cc1ccc(C)c(NC(=O)C(c2ccccc2)N2CCN(CC(=O)N3CCOCC3)CC2)c1 (stereo not drawn),-13.9%,nt,-4.2%,15.3%,-1.2%,nt
CCCN1C(=O)c2ccccc2NC1c1cc(OC)c(OC)c(OC)c1 (stereo not drawn),-6.6%,-4.7%[59 µM],0.3%,32.0%,-2.8%,1.7%
CCOc1cc(C(=S)N2CCOCC2)ccc1OS(=O)(=O)c1ccccc1,-5.2%,-5.9%[59 µM],-18.6%,28.5%,-2.6%,-9.3%
COc1ccccc1NC(=O)c1cc2cc3ccc(OC)c(Cl)c3nc2s1,nt,28.2µM*,56.2µM*,5.4%[57 µM],?,79.4µM*
Cc1ccc(N/N=C(\C#N)C(N)=S)c(C)c1,18.9µM*,10µM*,44.7µM*,?,8.91µM*,?
COc1cccc(Nc2nc3ccccc3nc2NS(=O)(=O)c2cccs2)c1,?,1.7%[12.7 µM],89.1µM*,32.6%,?,-0.7%
COc1ccc2c(c1)CCc1c(C(=O)NCc3cccnc3)noc1-2,-2.0%,39.8µM*,-0.7%,23.2%,12.0%,14.6%
OC(c1cccc(Cl)c1)c1nccc2ccccc12 (stereo not drawn),-7.8%,39.8µM*,-29.9%,39.1%,?,-31.3%
CCS(=O)(=O)NCC1(COc2ccccc2)C[C@@H](O)[C@@H](O)C1 (stereo partly drawn),nt,nt,nt,nt,56.2µM*,nt
COc1ccc(C=C2SC(=S)NC2=O)c(OC)c1OC,-22.7%,nt,-31.9%,-8.4%,?,nt
Cc1ccccc1NC(=O)CSc1nnc(Cc2cccn2C)n1-c1ccc(F)cc1,-11.9%,?,-31.0%,9.4%,1.6%,?
Cc1ccccc1-c1cc2nc(C)c(Cl)c(=O)n2[nH]1,-7.9%,nt,-18.2%,-17.7%,167.2%,nt
COc1ccc(N2C(=O)c3ccc(NC(C)=O)cc3C2=O)cc1,-0.3%,19.4%[59 µM],-4.5%,11.2%,?,6.3%
SMILES,PLK1 PBD block,G9a inh,JMJD2A Tudor,HP1b binding inh,ALOX12 inh,BAZ2B block
COc1ccc(O)c(C2Nc3ccccc3C(=O)N2Cc2ccccc2)c1 (stereo not drawn),nt,nt,79.4µM*,nt,nt,nt
O=C(NC(=S)Nc1ccc(N2CCOCC2)c(Cl)c1)c1cccs1,-5.2%,1.1%,?,-4.7%,?,35.5µM*
Cc1ccc(-n2cccc2C(=S)N=P(N(C)C)(N(C)C)N(C)C)cc1,?,?,35.5µM*,-26.6%,?,?
Cc1ccc(C)c(OCc2nnc(SCC(=O)NC(=O)NCc3ccco3)o2)c1,-6.1%,-43.4%,-5.4%,27.3%,i,8.0%
O=C(O)C1Nc2c(Cl)cc(Cl)c(Cl)c2C2C=CCC12 (stereo not drawn),23.8µM*,nt,56.2µM*,?,3.16µM*,nt
O=C(Nc1ccccc1)c1cc(C2CCCN(C(=O)c3ccc4c(c3)CCO4)C2)on1 (stereo not drawn),-6.4%,nt,nt,nt,-2.7%,nt
Cc1csc(N2CCN(c3cc4c(cc3Cl)nc(-c3ccncc3)n4CCCN3CCCC3)CC2)n1,-8.0%,10µM*,56.2µM*,3.4%,-18.1%,?
O=C(/C=C/c1ccc(NC(=O)c2ccccc2-c2ccccc2C(=O)O)cc1)c1ccccc1,-16.1%,nt,-31.6%,18.3%,?,?
COc1ccc(OCc2ccccc2C#N)c(C(C)=O)c1,nt,nt,nt,nt,-44.7%,nt
COC(=O)CNC(=O)c1ccc(NS(=O)(=O)c2cc([N+](=O)[O-])ccc2Cl)cc1,-21.6%,56.2µM*,-15.0%,11.3%,-14.3%,15.8%
O=C(O)c1ccccc1N/N=C/c1c(Sc2nnnn2-c2ccccc2)nc2ccccn2c1=O,8.9%,39.8µM*,?,-24.9%,21.6%,44.7µM*
Nc1ncnc2[nH]c(=S)[nH]c12,?,nt,3.55µM*,?,?,nt
O=C(/C=C/c1ccccc1)NC(NC(=S)Nc1cccc(Cl)c1)C(Cl)(Cl)Cl (stereo not drawn),-28.8%,-28.4%,-8.4%[57.1 µM],48.2%,-1.1%,10.2%
CCCC(=O)NC(=S)N1CCN(c2ccc([N+](=O)[O-])cc2)CC1,-6.4%,0.6%[59 µM],-5.0%,25.9%,-21.7%,-4.0%
CC1=CC(=NOC(=O)c2cccc([N+](=O)[O-])c2)C=C(C)C1=O,6.7µM*,?,-27.0%,24.1%,?,?
COc1ccccc1C(=O)NC(CCSC)C(=O)NCCCSc1ccccc1 (stereo not drawn),-2.8%,56.2µM*,-33.8%,-11.8%,?,?
COc1ccc(C(=O)N2CCC(C(=O)N3CCN(c4ccccc4)CC3)CC2)cc1,-4.2%,nt,-5.9%,22.2%,nt,nt
Cc1cccc(NC(=O)c2ccc(N3CCCCC3)c([N+](=O)[O-])c2)n1,-5.2%,?,?,?,-29.4%,11.2µM*

# Compound activity (PubChem)
